The source made the active and inactive calls. Where a call stands in place of a potency, no number is given. Calls follow the shape of the full dose curve.
These molecules were tested against Muscarinic acetylcholine receptor M1 (Homo sapiens) (UniProt P11229) (assay: Cholinergic receptor muscarinic 1 (CHRM1) small molecule agonists, cell-based qHTS assay (AID 1963589; also: nearly all actives have a fitted effect of over 35% in size)). Conditions: CHRM1-CHO cells, agonist mode, calcium flux fluorescence; series mostly up to 76.8 µM.
Excerpt: National Center for Advancing Translational Sciences [NCATS]
Division of Preclinical Innovation [DPI]
U.S. Environmental Protection Agency [EPA]
National Institutes of Environmental Health Sciences [NIEHS]
National Toxicology Program [NTP]
U.S. Food and Drug Administration [FDA]
The CHRM1 is a muscarinic receptor. This receptor plays a crucial role in learning and memory processes and has long been identified as a promising therapeutic target for the improvement of cognitive decline in Alzheimer's disease (AD). The CHRM1-CHO cell line stably expressing human muscarinic acetylcholine receptor M1 (CHRM1) can be used for screening agonists and antagonists of interactions between CHRM1 and its ligands. The CHRM1-CHO Calcium Flux Assay is a homogeneous fluorescence-based assay for detecting the intracellular calcium level using FDSS kinetic plate reader system.
CHRM1-CHO cells were dispensed at 1000 cells/3uL/well in 1536-well black-clear bottom plates using a Multidrop Dispenser. After the assay plates were incubated at a 37 C/5% CO2 incubator for 18 h, 3 uL of Dye Loading Buffer was transferred to the assay plate by a Flying Reagent Dispenser. The assay plates were incubated at 37 C for 1h. For agonist mode, 23 nL of compounds dissolved in DMSO, positive controls or DMSO only was transferred to the assay plate by a pin tool. […] Each test compound was measured at 15 concentrations in three independent runs.

Sequence of Muscarinic acetylcholine receptor M1 (Homo sapiens) (P11229 whole entry, looked up): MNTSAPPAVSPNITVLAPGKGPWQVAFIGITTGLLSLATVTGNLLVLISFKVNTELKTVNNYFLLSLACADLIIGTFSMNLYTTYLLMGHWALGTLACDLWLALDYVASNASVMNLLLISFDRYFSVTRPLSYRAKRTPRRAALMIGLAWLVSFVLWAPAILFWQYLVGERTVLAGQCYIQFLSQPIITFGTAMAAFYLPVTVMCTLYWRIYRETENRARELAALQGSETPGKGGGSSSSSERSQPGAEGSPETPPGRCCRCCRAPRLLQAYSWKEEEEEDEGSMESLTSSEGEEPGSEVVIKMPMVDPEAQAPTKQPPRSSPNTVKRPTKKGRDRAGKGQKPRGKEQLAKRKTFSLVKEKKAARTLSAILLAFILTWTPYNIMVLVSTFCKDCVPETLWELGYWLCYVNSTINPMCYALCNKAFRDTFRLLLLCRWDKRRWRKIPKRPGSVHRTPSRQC

SMILES	Potency
COc1ccc2c(c1)CCCC2=O	inactive
CCN(CC)c1ccc2c(C)cc(=O)oc2c1	inactive
CCCCCCOCCOCCO	inactive
Cc1cc(C)c(C(=O)O)c(C)c1	inactive
O=C(O)c1cc(O)c(O)c(O)c1	inactive
CCN1C(=O)c2ccccc2C1Nc1ccc(OCCN2CCCCC2)cc1 (stereo not given)	inactive
CC1COc2ccccc2N1 (stereo not given)	inactive
C[N+](C)(C)CC[N+]1(C)Cc2c(Cl)c(Cl)c(Cl)c(Cl)c2C1	inactive
CCC(O)CO (stereo not given)	inactive
C[Si]1(C)O[Si](C)(C)O[Si](C)(C)O[Si](C)(C)O[Si](C)(C)O1	inactive
CC(=O)c1cc(C)oc1C	inactive
O=[N+]([O-])c1ccc(Oc2ccc([N+](=O)[O-])cc2)cc1	inactive
C=CCCC	inactive
FC(F)(F)C(Cl)(Cl)Cl	inactive
CC1CC(O)CC(C)(C)C1 (stereo not given)	inactive
CCC/C=C/CO	inactive
CCOc1ccc(Cc2nccc3cc(OCC)c(OCC)cc23)cc1OCC	inactive
C1CCCNCCC1	inactive
COc1cccc(OC)c1C(=O)N[C@@H]1C(=O)N2[C@@H]1SC(C)(C)[C@@H]2C(=O)O	inactive
[O-][n+]1ccc(Cl)cc1	inactive

SMILES	Potency
CCCc1ccc(N)cc1	inactive
Cc1cccc2c1ccc1ccccc12	inactive
CC(C)COC(=O)c1ccc(N)cc1	inactive
CC(O)Cn1cnc2c1c(=O)n(C)c(=O)n2C (stereo not given)	inactive
CC(C)Nc1ccccc1	inactive
CC(C)S	inactive
CC(C)C(=O)c1ccccc1	inactive
CCC(=O)OCc1ccc(OC)cc1	inactive
COc1ccc(OC)c(C(O)CNC(=O)CN)c1 (stereo not given)	inactive
O=C1CCCCC1	inactive
CCCc1ccc(O)cc1	inactive
CN(C)c1ccc(Cc2ccc(N(C)C)cc2)cc1	inactive
CCCCN=C(N)N=C(N)N	inactive
CCCCC1CCC(=O)O1 (stereo not given)	inactive
C=CC(C)(CCC=C(C)C)OC(=O)CC (stereo not given)	inactive
O=C(O)c1ccccc1C(c1ccc(O)cc1)c1ccc(O)cc1	inactive
COc1ccc(C)cc1	inactive
O=C(O)CCc1ccccc1	inactive
Cc1ccccc1S(N)(=O)=O	inactive
O=C1c2ccccc2CCc2ccccc21	inactive

Source: PubChem BioAssay (Tox21)
